Values joined by “and” are separate entries in the source; they are usually repeats but may differ in a detail not shown here. Identical values can stand only once. Screen size: about 5,500 compounds; about 2,000 (36%) were called active. Roughly 18% stayed inconclusive and do not appear here. No stated cut-off is given here; in the data, active means normalized growth mostly below about 0.91 (no sharp cut-off); inconclusive means no clear call, values can overlap the other calls; inactive means mostly above about 0.92. Some of the results follow.
Test: chemical genetic growth profiling, strain panel (AID 1159580);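 further: tested at 20 µM; growth read once vehicle control cultures reached saturation at 30 °C; 1 = growth at the plate median or of vehicle wells; lower values mean less growth of the strain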
Details: S. cerevisiae deletion strains, growth OD

Measured: normalized growth

CCCCC1C(=O)N(c2ccccc2)N(c2ccccc2)C1=O
inactive: locus YAL013W, strain DEP1, active compounds read low 0.971 and 0.998 | locus YAL021C, strain ccr4, active compounds read low 0.999 | locus YAL026C, strain drs2, active compounds read low 0.982 | locus YAL030W, strain snc1, active compounds read low 0.987 | locus YAL040C, strain CLN3, active compounds read low 0.963 | locus YBL061C, strain skt5, active compounds read low 0.997 | locus YBR009C, strain hhf1, active compounds read low 1.01 | locus YBR021W, strain FUR4, active compounds read low 1.01 | locus YBR023C, strain chs3, active compounds read low 0.998 | locus YBR171W, strain sec66, active compounds read low 0.977 | locus YBR229C, strain ROT2, active compounds read low 0.983 | locus YBR231C, strain swc5, active compounds read low 1 | locus YBR279W, strain paf1, active compounds read low 1.02 | locus YCL011C, strain gbp2, active compounds read low 1 | locus YCL016C, strain dcc1, active compounds read low 1 | locus YCL029C, strain bik1, active compounds read low 1.01 | locus YCL061C, strain MRC1 (second series), active compounds read low 0.998 | locus YCL061C, strain MRC1, active compounds read low 0.983 | locus YCL069W, strain vba3, active compounds read low 0.999 | locus YCR088W, strain abp1, active compounds read low 0.985 | locus YDL005C, strain med2, active compounds read low 1 | locus YDL035C, strain GPR1, active compounds read low 0.989 | locus YDL040C, strain nat1, active compounds read low 0.99 | locus YDL074C, strain BRE1, active compounds read low 1.02 | locus YDL101C, strain DUN1, active compounds read low 1.01 | locus YDL134C, strain PPH21, active compounds read low 0.986 | locus YDL185W, strain tfp1, active compounds read low 0.994 | locus YDL192W, strain arf1, active compounds read low 0.988 | locus YDR001C, strain nth1, active compounds read low 0.984 | locus YDR069C, strain doa4, active compounds read low 0.982 | locus YDR101C, strain arx1, active compounds read low 1.01 | locus YDR137W, strain rgp1, active compounds read low 0.915 | locus YDR150W, strain NUM1, active compounds read low 0.99 and 0.997 | locus YDR159W, strain sac3, active compounds read low 0.972 | locus YDR162C, strain NBP2, active compounds read low 0.976 | locus YDR195W, strain ref2 0.992 | locus YDR297W, strain sur2, active compounds read low 0.989 | locus YDR318W, strain mcm21, active compounds read low 1.01 | locus YDR334W, strain swr1, active compounds read low 0.994 | locus YDR335W, strain msn5, active compounds read low 0.997 | locus YDR363W, strain ESC2, active compounds read low 1.03 | locus YDR388W, active compounds read low 1 | locus YDR392W, strain spt3, active compounds read low 0.969 | locus YDR502C, strain sam2, active compounds read low 0.986 | locus YEL003W, strain gim4, active compounds read low 1 | locus YEL037C, strain rad23, active compounds read low 0.991 | locus YEL061C, strain CIN8 (second series), active compounds read low 0.983 | locus YEL061C, strain CIN8, active compounds read low 0.981 | locus YER002W, strain NOP16, active compounds read low 0.974 | locus YER015W, strain faa2, active compounds read low 0.998 | locus YER016W, strain bim1, active compounds read low 0.99 | locus YER110C, active compounds read low 0.993 | locus YER111C, strain swi4, active compounds read low 0.979 | locus YER155C, strain BEM2 (second series), active compounds read low 1.03 | locus YER155C, strain BEM2, active compounds read low 1.01 | locus YER167W, strain BCK2, active compounds read low 0.987 | locus YFR010W, strain ubp6, active compounds read low 0.991 | locus YGL078C, strain dbp3, active compounds read low 1.01 | locus YGL086W, strain mad1, active compounds read low 0.963 | locus YGL167C, strain pmr1, active compounds read low 0.977 | locus YGL173C, strain kem1, active compounds read low 0.983 | locus YGL227W, strain vid30, active compounds read low 1 | locus YGL240W, strain doc1, active compounds read low 1.01 | locus YGL248W, strain PDE1, active compounds read low 0.991 | locus YGL253W, strain hxk2, active compounds read low 0.994 | locus YGR078C, strain PAC10, active compounds read low 1.02 and 0.981 | locus YGR135W, strain pre9, active compounds read low 0.994 | locus YGR229C, strain SMI1, active compounds read low 0.983 and 1 | locus YGR252W, strain gcn5, active compounds read low 0.922 | locus YHR013C, strain ard1, active compounds read low 0.992 | locus YHR027C, strain rpn1, active compounds read low 0.99 | locus YHR030C, strain SLT2, active compounds read low 0.992 and 0.937 | locus YHR079C, strain IRE1 (second series), active compounds read low 1 | locus YHR079C, strain IRE1, active compounds read low 0.917 | locus YHR094C, strain hxt1, active compounds read low 0.991 | locus YHR129C, strain ARP1, active compounds read low 0.994 | locus YHR142W, strain chs7, active compounds read low 1.03 | locus YHR200W, strain rpn10, active compounds read low 1 | locus YIL066C, strain RNR3, active compounds read low 0.991 | locus YIL073C, strain SPO22, active compounds read low 1.01 | locus YIL125W, strain kgd1, active compounds read low 0.98 | locus YIR030C, strain dcg1, active compounds read low 0.993 | locus YJL092W, strain hpr5, active compounds read low 0.985 | locus YJL095W, strain BCK1 (second series), active compounds read low 0.996 | locus YJL095W, strain BCK1, active compounds read low 1.03 and 0.938 | locus YJL115W, strain asf1, active compounds read low 0.99 | locus YJL129C, strain trk1, active compounds read low 0.999 | locus YJL134W, strain LCB3, active compounds read low 0.977 | locus YJL154C, strain vps35, active compounds read low 0.991 | locus YJL164C, strain tpk1, active compounds read low 1.01 | locus YJL166W, strain qcr8, active compounds read low 1.01 | locus YJL168C, strain set2, active compounds read low 0.988 | locus YJL187C, strain SWE1 (second series), active compounds read low 1.01 | locus YJL187C, strain SWE1, active compounds read low 0.988 | locus YJR043C, strain POL32, active compounds read low 1.04 | locus YJR066W, strain TOR1, active compounds read low 0.915

From PubChem BioAssay AID1159580 (chemical genetic matrix, 2015)
